By inhibition is commonly meant the change of the read-out against control, counted positive when it falls.

Here are results for 62 compounds from PubChem BioAssay AID1063 (University of Pittsburgh Molecular Library Screening Center, 2008).

Screen size: about 200,000 compounds; about 18,000 (9%) were called active. Rule as the data show it: active = inhibition above about 50%; inactive = the rest. The full list was thinned out, with actives kept by preference.

The experiment in a line: Leishmania major promastigote growth inhibition, primary screen (AID 1063).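 Also: promastigotes grown with compound for 44 hours at 28 °C.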 The note with it: Leishmania major promastigotes, resazurin fluorescence viability; at 10 µM; stronger effect = higher value.
For `CCC(C)(C)NC(=O)C(c1cccc(OC)c1OC)N(CC(C)C)C(=O)CCC(=O)Nc1cc(C)on1` (configuration not stated), the inhibition was 9.34% (inactive). Consider `O=C(O)CCC(=O)N(Cc1ccco1)c1nc(-c2ccccc2)cs1`, for which the inhibition is -11.4% (inactive). For `O=C(O)C1CC(=O)N(Cc2cccnc2)C1` (configuration not stated), the inhibition was -7.68% (inactive). Regarding `O=C(Nc1ccc(CSc2ccccc2)cc1)c1ccc(CN2CCOCC2)cc1`, the inhibition was 95.2% (active). For `CC(=O)c1cnc(SCC(=O)O)nc1C`, the inhibition is -12.2% (inactive).

Consider `O=C1N/C(=N\N=C\c2ccco2)SC1Cc1ccc(F)cc1` (configuration not stated), for which the inhibition was -16.9% (inactive).

With `COc1ccc(C(C(O)C(=O)c2c[nH]c3ccccc23)N2CCN(c3ccccc3)CC2)cc1` (configuration not stated), the inhibition is 60.7% (active). In the case of `CSCCNCc1cn(-c2ccc(F)cc2F)nc1-c1ccccc1C`, the inhibition is 15.5% (inactive). `COc1cccc(OCC(O)CN2CCN(CCO)CC2)c1` (configuration not stated): the inhibition was -0.73% (inactive). In the case of `COc1ccc(CCNc2nc(-c3cccc(NC(C)=O)c3)cs2)cc1OC`, the inhibition was 3.47% (inactive).

Regarding `CN(C)S(=O)(=O)c1cccc(NC(=S)N/N=C/C(=O)c2ccccc2)c1`, the inhibition was 2.84% (inactive).

As to `Cc1cccc(C)c1NC(=O)c1ccc(CN2CCc3ccccc3C2)cc1`, the inhibition was 73.9% (active).

For `CCOc1ccc(CCNC(=O)C2=C(C)C(=O)OC23CCC(C)CC3)cc1OCC` (configuration not stated), the inhibition is 5.17% (inactive).

Turning to `CCOc1ccc(OCc2cccc(C(=O)N(CC)CC)c2)cc1`, the inhibition is 0.53% (inactive). Under `Cc1cc(C)n2nc(SCC(=O)NC(=O)NCc3ccco3)nc2n1` stands -4.34% (inactive). Under `O=C(CCn1c(=O)[nH]c2ccccc2c1=O)NCCCN1CCN(c2cccc(Cl)c2)CC1` stands 3.18% (inactive); under `O=C(NNc1cc(Cl)ccc1Cl)c1cccnc1Cl`, -4.41% (inactive). The value for `O=C(c1ccc(S(=O)(=O)c2ccccc2)cc1)N1CCCCCC1` was 55.1% (active); that for `O=C(CN1CCN(Cc2ccc(F)cc2Cl)C1=O)NCc1cccs1` was -13% (inactive). On to `Cc1ccc(C(=O)O)cc1NC(=O)c1ccc(Cn2nc(C)c(Cl)c2C)o1`, for which the inhibition is -7.15% (inactive). Consider `c1ccc2c(c1)OCC(c1nn3cnnc3s1)O2` (configuration not stated), for which the inhibition is -7.7% (inactive). Consider `Cc1noc(C)c1CSCC(=O)Nc1nc2ccc(Oc3ccccc3)cc2s1`, for which the inhibition was 2.23% (inactive). In the case of `CN(C)C(=O)c1cccn(Cc2cccc(C(F)(F)F)c2)c1=O`, the inhibition was -8.4% (inactive). The value for `O=C(N/N=C/c1ccc([N+](=O)[O-])cc1)C(=O)N1CCCC1` was -5.07% (inactive); that for `Cc1cc(C(=O)OC(C)C(=O)Nc2cccc(S(=O)(=O)N3CCOCC3)c2)c(C)o1` (configuration not stated) was 99.7% (active).

Take `Cc1ccc(C)c(S(=O)(=O)N2CCN(CC(=O)Nc3ccc([N+](=O)[O-])cc3)CC2)c1`: the inhibition was 26.5% (inactive).

As to `O=C(N/N=C1\CCSC1)c1cc(Cl)ccc1O`, the inhibition was 3.97% (inactive). For `O=C(Nc1ccc(Cl)cn1)c1ccc2c(c1)OCCO2`, the inhibition was -10.2% (inactive). For `O=C(CSc1nncs1)NC1CCCc2ccccc21` (configuration not stated), the inhibition was -8.28% (inactive). For `C/C(CC(=O)N1CCN(C=O)CC1)=N\NC(=O)c1ccc(Br)cc1`, the inhibition was -4.54% (inactive). For the compound `O=C(CC12CC3CC(CC(C3)C1)C2)NCc1ccco1`, the inhibition was -4.33% (inactive). On to `Cc1ccc(-c2noc(CSc3nnnn3-c3ccccc3)n2)cc1`, for which the inhibition was 7.86% (inactive).

As to `Cc1cc(C)cc(C(=O)NCC(=O)OCC(=O)N2CCCCC2)c1`, the inhibition is -9.27% (inactive). The value for `Cc1cccc2cc(CN(Cc3cccs3)C(=S)NCc3ccco3)c(=O)[nH]c12` was 46% (inactive). Regarding `O=C(NCCCN1CCOCC1)c1ccc(N2CCCC2)c([N+](=O)[O-])c1`, the inhibition was -1.2% (inactive). On to `CC1(C)CC(CC(=O)O)C(=O)O1` (configuration not stated), for which the inhibition was -2.75% (inactive). For `Cc1ccc(C(=O)N/C(=C\c2cccs2)C(=O)NCCc2ccccn2)cc1C`, the inhibition is 16.6% (inactive). Turning to `CN(C)C(=O)CSc1n[nH]c(-c2ccco2)n1`, the inhibition is -3.34% (inactive). The value for `Cc1ccc(N(C(=O)c2ccc(CN3CCOCC3)o2)C(C(=O)NCCC(C)C)c2cccs2)c(C)c1` (configuration not stated) was 90.9% (active). Turning to `Cc1cc(C(C)(C)C)cc(C)c1N`, the inhibition is 3.48% (inactive). Under `Cc1cc(C)c(NC(=O)CS(=O)CC(=O)Nc2cccnc2)c(C)c1` (configuration not stated) stands -5.42% (inactive).

Turning to `CSc1ccccc1NC(=O)CN(C)CC(=O)Nc1ccc(Cl)cc1[N+](=O)[O-]`, the inhibition was 12% (inactive). On to `COC(=O)Cn1cc(/C=C/[N+](=O)[O-])c2ccccc21`, for which the inhibition is 27.7% (inactive). For `COc1ccc2[nH]c(C)c(CCN(Cc3cccs3)C(=S)Nc3ccccc3OC)c2c1`, the inhibition is 66.1% (active).

Consider `CC(C)OC(=O)Cn1nc(C(F)(F)F)c2c1CCCC2`, for which the inhibition is -5.66% (inactive). As for `COc1ccc(CN2CN(C(C)C)CSC2=S)cc1`, the inhibition was 96.4% (active).

In the case of `Cc1cc2ccccc2n1CCC(=O)O`, the inhibition was -7.95% (inactive). For `N#Cc1c(N)nc2c3c(sc(=N)c2c1N)NC(=O)CC3c1ccccc1Cl` (configuration not stated), the inhibition is 75.7% (active). Take `Cc1ccc(NCc2n[nH]c(=S)n2-c2ccccc2)cc1Cl`: the inhibition is -7.27% (inactive). Take `CC1(C)CCCC2=C1CC1C(=O)N(c3ccccc3)C(=O)C1C2` (configuration not stated): the inhibition is 4.86% (inactive). As to `COc1ccc(/C=C2/SC(=O)N(CCCCCC(=O)Nc3ccccc3C(=O)O)C2=S)cc1`, the inhibition is -8.92% (inactive). Regarding `COc1cccc(/C=N/Nc2cc(C)nc(-c3ccccc3O)n2)c1O`, the inhibition is 71.2% (active).

As to `Cc1cc(N/N=C/c2ccccc2F)c2ccccc2n1`, the inhibition is 12.3% (inactive).

As for `C/C(=N\Nc1nc2ccccc2[nH]1)c1cccs1`, the inhibition is 77.2% (active).

Take `COc1ccccc1NC(=O)c1cc(Cl)nnc1Cl`: the inhibition is 15.6% (inactive). Regarding `O=c1[nH]c(CN2CCN(S(=O)(=O)c3ccc4c(c3)OCCO4)CC2)nc2sc3c(c12)CCCC3`, the inhibition is 26.5% (inactive). Consider `COC(=O)C1=C(C(=O)OC)C(c2cc([N+](=O)[O-])ccc2O)c2sc(=O)[nH]c2S1` (configuration not stated), for which the inhibition was -11.4% (inactive). The value for `O=c1[nH]oc(O)c1-c1ncc(C(F)(F)F)cc1Cl` was -7.85% (inactive); that for `O=C(c1ccc(-c2ccccc2)cc1)C1CCCN(C(=O)c2cncs2)C1` (configuration not stated) was 58.5% (active); that for `CC(c1ccco1)N(C(=O)COc1ccccc1[N+](=O)[O-])c1ccccn1` (configuration not stated) was 1.39% (inactive).

Turning to `CCCOc1cc(C)c(S(=O)(=O)n2nnc3ccccc32)cc1C`, the inhibition was -5.25% (inactive). `CN1CC(c2ccccc2)C2(COc3ccccc3C2=O)C12C(=O)Nc1ccccc12` (configuration not stated): the inhibition is 62.6% (active).
